Results: PubChem BioAssay AID1347416 (National Center for Advancing Translational Sciences (NCATS), 2020)
In all, about 4,100 compounds went through this assay and about 1,600 (39%) were called active. Inconclusive results (about 25%) are left out. This is one part of the list. A number with no mark means an inactive call. Calls follow the shape of the dose curve; as a rule, active = well fitted inhibition curve with a large enough effect; inconclusive = small, poorly fitted or top-dose-only effect; inactive = no such curve, though single readings can be large or run the other way.
% is scaled to controls: 0 for no effect and ±100 for the full control effect; potency is read from the fitted curve at half-maximal effect.

Experiment: qHTS Validation assay for Inhibitors of Plasmodium falciparum Dd2 growth in vitro; also: nearly all actives have a fitted effect of over 70% in size
Conditions: P. falciparum Dd2 in RBCs, SYBR Green growth, 72 h; series mostly up to 28.7 µM; activity change, negative = inhibition: at the top concentration
Outline: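 P. falciparum Dd2-infected red blood cells (2.5% hematocrit, 0.3% parasitemia) grown 72 h at 37 °C under 5% O2 with compounds in a titration, 29 uM to 0.5 nM final. Growth read as SYBR Green-1 fluorescence after ~16 h lysis; artesunate 300 nM as positive control.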
In the case of `O=c1c2ccccc2nc(/C=C/c2cc(Br)ccc2O)n1CCCO`, the Potency is reported as 9.44 µM (active).
For `CCOCCCNC(=O)CN1C(=O)c2c(c3ccccc3n2C)C1c1ccc(OC)cc1` (stereo not drawn), the “activity change, negative = inhibition” value was 0%.
For `O=C(NCCN1CCCCC1)c1ccc(-c2nnc3ccc(NC(=O)C4CCC4)cn23)cc1`, the Potency was 13.3 µM (active).
With `CC1CCCN(Cc2c(O)ccc3c(=O)c(-c4ccccc4Cl)c(C(F)(F)F)oc23)C1` (stereo not drawn) the Potency was 0.842 µM (active).
With `O=C(c1ccc(C(F)(F)F)cc1)N1CCC2(CC1)C(=NC1CCCCC1)NC(=O)N2c1cc(F)cc(F)c1` the “activity change, negative = inhibition” value was -25.9%.
In the case of `CNC(=O)N1CCC(C2CCN(S(=O)(=O)c3cccc(C#N)c3)C2)CC1` (stereo not drawn), the “activity change, negative = inhibition” value is reported as 3.64%.
In the case of `Cc1ccsc1C(=O)NCc1nnc2ccc(-c3ccc(Cl)cc3)nn12`, the “activity change, negative = inhibition” value is reported as 7.85%.
For `CC(=O)C1=C(c2ccc(Cl)cc2)N(C(C)=O)n2c(nnc2C2CCCCC2)S1`, the Potency was 4.73 µM (active).
In the case of `O=C(c1ccccc1OCC1CCCN(Cc2ccncc2F)C1)N1CCCC1` (stereo not drawn), the Potency is reported as 10.6 µM (active).
For `COc1ccc(-c2cc(C(=O)Nc3cc(OC)cc(C(=O)Nc4cccc(C(F)(F)F)c4)c3)[nH]n2)cc1`, the Potency was 5.31 µM (active).
For `Oc1c(CN2CCCC2)cc(COCc2ccccc2)c2cccnc12`, the Potency was 6.68 µM (active).
With `Cc1noc(-c2cccs2)c1C(=O)NC(C)c1cccc2ccccc12` (stereo not drawn) the Potency was 0.668 µM (active).
In the case of `COCCOC1CCOC2(CCN(C(=O)c3ccco3)CC2)C1` (stereo not drawn), the “activity change, negative = inhibition” value is reported as -41.3%.
In the case of `Cc1ccc(S(=O)(=O)N2CCC(C(=O)NC3CCCC3)CC2)cc1Cl`, the “activity change, negative = inhibition” value is reported as -26.1%.
For `CCOc1cc(C(=O)N2CCC(CC3CC(c4ccc(Cl)cc4)=NO3)(C(=O)NCC3CCCCC3)CC2)cc(OCC)c1OCC` (stereo not drawn), the Potency was 0.842 µM (active).
In the case of `O=C1Cc2cc(S(=O)(=O)N3CCN(c4cccc(Cl)c4)CC3)ccc2N1`, the “activity change, negative = inhibition” value is reported as -37.7%.
With `CN(C)c1ccc(CN2CCC3(C2)C(=NC2CCCCC2)NC(=O)N3c2cccnc2)cc1` (stereo not drawn) the “activity change, negative = inhibition” value was -28.4%.
For `Cc1cc(Nc2nc3ccccc3nc2Cl)n(-c2ccccc2C)n1`, the Potency was 0.842 µM (active).
In the case of `CN(C)S(=O)(=O)N1CCCC(Cn2c(C3CC3)nc3cccnc32)C1` (stereo not drawn), the “activity change, negative = inhibition” value is reported as 34.5%.
For `CN1C(=O)c2cncnc2OCC1CNC(=O)Cc1cccs1` (stereo not drawn), the “activity change, negative = inhibition” value was 1.04% [at 43.1 µM].
In the case of `CCCCCn1c(=N)n(CC(O)COc2cccc(C)c2)c2ccccc21` (stereo not drawn), the Potency is reported as 2.11 µM (active).
For `CC(C(=O)N1CCCN(c2cc(-c3ccc(Cl)cc3)[nH]n2)CC1)c1ccccc1` (stereo not drawn), the “activity change, negative = inhibition” value was -15.7%.
With `CCOC(=O)c1c(C)n(-c2ccc(F)cc2)c2ccc(O)cc12` the Potency was 6.68 µM (active).
For `COc1ccc(OC)c(NC(=O)c2ccc3c(c2)N(S(=O)(=O)c2ccccc2)CC3)c1`, the “activity change, negative = inhibition” value was -26.8%.
With `N=c1ccn(Cc2c(Cl)cccc2Cl)cc1` the “activity change, negative = inhibition” value was -15.6%.
For `O=C(Cn1c(-c2ccccc2)noc1=O)NCc1ccccc1`, the “activity change, negative = inhibition” value was 8.85%.
With `CC(C)C[C@@]12C(=O)N(c3cccc(Br)c3)C(=O)N1[C@H](c1ccc(F)cc1)[C@@H]1C(=O)N(C3CCCCC3)C(=O)[C@@H]12` the Potency was 7.5 µM (active).
For `CCCC(C)C(=O)Nc1ncc(S(=O)(=O)c2ccc([N+](=O)[O-])cc2)s1` (stereo not drawn), the Potency was 5.96 µM (active).
With `CCOC(=O)C1CCN(c2cc(=O)n(-c3ccccc3Cl)c(=O)[nH]2)CC1` the Potency was 8.41 µM (active).
With `Cc1[nH]cnc1CSCCn1ccnc1-c1nccn1C` the “activity change, negative = inhibition” value was 2.48%.
For `COc1cccc(C(=O)N2CCC(N3C[C@H](O)C[C@H]3C(=O)N3CCc4ccccc4C3)CC2)c1`, the Potency was 8.41 µM (active).
In the case of `CC(=O)N1CCc2cc(S(=O)(=O)CCC(=O)N3CCC(CCOc4ccccc4)C3)ccc21` (stereo not drawn), the “activity change, negative = inhibition” value is reported as -21.9%.
For `CCCc1c(C)[nH]c2ccccc2c1=O`, the Potency was 7.5 µM (active).
For `CCn1ccc2sc(C)c(C(=O)N3CCN(c4ccc(F)cc4)CC3)c2c1=O`, the “activity change, negative = inhibition” value was -25.7%.
With `CCn1cc(S(=O)(=O)N2CCCOCCNC(=O)[C@@H]3CCC[C@@H]32)cn1` the “activity change, negative = inhibition” value was 1.04%.
For `CN(C)CC(CCC(CN(C)C)C(O)(c1ccccc1)c1ccccc1)C(O)(c1ccccc1)c1ccccc1` (stereo not drawn), the Potency was 2.11 µM (active).
With `COc1ccc(-c2cc3c(=O)n(CCNC(=O)c4cc(OC)cc(OC)c4)ccn3n2)cc1` the “activity change, negative = inhibition” value was 18.8%.
In the case of `COc1ccc2nc3cc(Cl)ccc3c(Nc3cc(C(C)C)c(O)cc3C)c2c1`, the Potency is reported as 0.266 µM (active).
With `Cc1cc(C[C@@H]2COC[C@@H]2NC(=O)CCc2ccc(=O)[nH]n2)on1` the “activity change, negative = inhibition” value was 50.1%.
For `CCCc1nnc([C@H]2CCN(C(=O)c3ccccc3)C2)o1`, the “activity change, negative = inhibition” value was -19.5% [at 57.5 µM].
For `C=CCNC(=S)N1CCN(c2ccc([N+](=O)[O-])cc2)CC1`, the Potency was 4.22 µM (active).
For `Cc1ccc(C(=O)N2CCCCCCNC(=O)[C@@H]3CCC[C@@H]32)s1`, the “activity change, negative = inhibition” value was 10.4%.
In the case of `CNC(=O)[C@@H]1C[C@H](n2cc(CN(C)C(=O)NCC3CCCCC3)nn2)CN1`, the “activity change, negative = inhibition” value is reported as 63.7%.
For `COc1cccc(NC(=O)c2ccc3c(c2)NC(C)(CCCCN2CCOCC2)CO3)c1` (stereo not drawn), the “activity change, negative = inhibition” value was 2.98% [at 43.1 µM].
For `COCCNC(=O)C[C@@H]1C[C@H]2O[C@H](CN)[C@@H](O)[C@H]2O1`, the “activity change, negative = inhibition” value was 18.5% [at 57.5 µM].
For `CN(CC1CCOCC1)S(=O)(=O)c1ccc(C(F)(F)F)cc1`, the “activity change, negative = inhibition” value was -9.41%.
With `COc1ccc2cc1Nc1ccc(cc1)C[C@H](NCc1ccc(C)o1)C(=O)N(C)[C@@H](C(=O)NCc1ccccc1)C2` the Potency was 5.31 µM (active).
With `Cc1ccc(Cc2nc3ccccc3nc2SCC(=O)N2CCN(c3ccccc3)CC2)cc1` the “activity change, negative = inhibition” value was 20.1%.
In the case of `CCCC(=O)N1CCn2c(nnc2[C@@H]2C[C@@H](O)CN2Cc2ccccc2)C1`, the “activity change, negative = inhibition” value is reported as 17.5%.
For `O=C(C[C@@H]1CCNC[C@@H]1Cc1cc(COc2ccccc2)on1)NCc1cccs1`, the “activity change, negative = inhibition” value was -17.5% [at 43.1 µM].
With `CCCc1ccc(C(=O)NC(=O)c2ccccc2O)cc1` the Potency was 1.06 µM (active).
In the case of `O=S(=O)(Cc1ccccc1F)N1CCCC(Cn2c(C3CC3)nc3cccnc32)C1` (stereo not drawn), the “activity change, negative = inhibition” value is reported as -8.66%.
With `Cc1ccc(CN2CCc3nc(C(=O)Nc4cccnc4)oc3CC2)o1` the “activity change, negative = inhibition” value was -11.7% [at 43.1 µM].
In the case of `O=C(c1ccc2nc[nH]c2c1)N1CCCN(c2cc(-c3ccc(Cl)cc3)[nH]n2)CC1`, the “activity change, negative = inhibition” value is reported as 25.3%.
With `COCCOCC1(CNC(=O)c2cnccn2)C[C@@H](O)[C@@H](O)C1` (stereo partly drawn) the “activity change, negative = inhibition” value was 54.4% [at 43.1 µM].
With `COc1ccccc1CCNC(=O)c1cccn1-c1nnc(N2CCCCC2)s1` the “activity change, negative = inhibition” value was -6.38%.
For `COc1cc(NC(=O)c2ccc(N)nc2)cc(C(=O)Nc2cccc(C(F)(F)F)c2)c1`, the Potency was 5.31 µM (active).
For `Cc1ccc(-c2cc3c(=O)n(CCNC(=O)c4ccc[nH]c4=O)ccn3n2)cc1C`, the “activity change, negative = inhibition” value was -19.5%.
